A selection: hits, their analogues and other compounds. The true share with any hit is near 32%.
CYP2C9 activ – CYP2C9 (human) activation. hit rate 1.4% among 96,000. recombinant CYP2C9, luciferin-H conversion, luminescence; active compounds read high; factor 1 = untreated enzyme, 0 = blocked. activation factor at 5 µM;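 active = activation factor of 2 or more for CYP2C9 at a 5 µM dose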;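 note: 0 = sulfaphenazole-blocked wells and 1 = vehicle-only wells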
CYP2C9 inhib – human CYP2C9 inhibition; P11712; hit rate 20% among 96,000; inhibition, % at 5 µM; CYP2C9 Supersomes, luciferin-H conversion, luminescence; AID 777;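 active = blocking of liver enzyme CYP2C9 beyond about 50% at 5 µM, limit read from the data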
CYP2C19 inh – blocks human cytochrome P450 2C19. P33261. CYP2C19 Supersomes, luciferin-H EGE luminescence, 30 min. inhibition, % at 5 µM. hit rate 21% among 96,000;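 active = CYP2C19 inhibition above a set limit at 5 µM in the primary screen, cut at about 50% in these data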;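 note: plate controls were negative control wells for no effect and 2.5 mM tranylcypromine positive control for full effect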
Target sequence (P33261 whole entry, looked up): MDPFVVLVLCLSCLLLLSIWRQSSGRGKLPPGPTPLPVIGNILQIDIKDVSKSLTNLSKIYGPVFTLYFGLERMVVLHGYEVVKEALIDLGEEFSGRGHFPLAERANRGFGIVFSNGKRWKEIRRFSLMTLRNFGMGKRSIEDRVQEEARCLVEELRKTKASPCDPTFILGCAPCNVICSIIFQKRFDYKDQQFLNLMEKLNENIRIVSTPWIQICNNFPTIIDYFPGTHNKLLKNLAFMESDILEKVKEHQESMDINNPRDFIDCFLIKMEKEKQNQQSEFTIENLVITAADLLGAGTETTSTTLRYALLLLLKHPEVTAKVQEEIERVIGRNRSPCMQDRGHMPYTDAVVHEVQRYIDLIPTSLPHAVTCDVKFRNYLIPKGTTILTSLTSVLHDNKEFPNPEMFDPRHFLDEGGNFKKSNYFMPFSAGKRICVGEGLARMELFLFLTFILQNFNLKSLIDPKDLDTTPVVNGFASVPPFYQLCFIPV
PostGolgi yeast – growth inhibition of a yeast mutant, post-Golgi transport screen. post-Golgi transport phenotypic cell assay. inhibition, % at 10 µM. hit rate 0.9% among 98,000. AID 739;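 note: yeast cells grown in 1536-well plates; yeast grown about 18 h at 30C before absorbance read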
PostGolgi ctrl – yeast control strain growth, post-Golgi counter-screen | efflux-deficient yeast background strain, growth absorbance A615, 16 h | inhibition, % at 10 µM | hit rate 5% among 98,000
CYP2C19 act – activators of human cytochrome P450 2C19. recombinant CYP2C19, luciferin-H EGE luminescence; active compounds read high; 0 = fully inhibited enzyme, 1 = untreated enzyme. activation factor at 5 µM. P33261. AID 1025. 96,000 tested, under 10 active;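 active = activation factor of at least 2 at 5 µM in the primary screen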;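 note: 0 = wells with 2.5 mM tranylcypromine and 1 = vehicle-only wells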
An asterisk follows results filed as active; nt = no result given. Cut-off read from the data, not from the text of the source, unless noted: active = inhibition above about 30%; inactive = the rest.

SMILES	CYP2C9 activ	CYP2C9 inhib	CYP2C19 inh	PostGolgi yeast	PostGolgi ctrl	CYP2C19 act
Cn1c(=O)oc2cc(S(=O)(=O)Nc3ccc4c(c3)OCCO4)ccc21	0.8	18	27	-3	0	0.7
Cc1ccc2c(c1)c1c(n2CC(O)CNC(C)(C)C)CCCC1 (stereo not given)	1	-1	28	-7	1	0.7
CN(C)CCCN(C(=O)c1cccs1)c1nc(-c2ccccc2)cs1	0.3	74*	92*	0	2	0.1
O=C(Nc1cccc(O)c1)c1cccc(S(=O)(=O)N2CCCC2)c1	0.8	15	13	-3	18	0.9
Clc1ccc(-c2nnc3n2CCCC3)cc1Cl	1.2	-16	-14	1	7	1.1
CCOc1ccc(N(CC(=O)O)S(=O)(=O)c2ccc(OC)c(OC)c2)cc1	0.9	7	5	-8	12	1
CC(NC(=O)c1ccc(-c2cc(C(F)(F)F)ccc2Cl)o1)c1ccccc1 (stereo not given)	1.6	-62	6	-1	7	0.9
Cn1c(CC(=O)Nc2ccc(Cl)c(Cl)c2)nnc1SCC(=O)N1CCN(c2ccccc2)CC1	0.6	42	19	3	36*	0.8
Nn1c(Nc2ccccc2)nc2sc3c(c2c1=O)CCC3	0	98*	75*	11	31*	0.3
CCOC(=O)C(=CNc1cc(C)nn1-c1ccccc1)C(=O)OCC	0.4	63*	14	10	22	0.9
Cc1cccc(C(=O)N2CCN(c3ccc([N+](=O)[O-])c(NCc4ccco4)c3)CC2)c1	0.2	78*	78*	-1	39*	0.2
CCOc1ccc(N(CC(N)=O)S(=O)(=O)c2ccc(F)cc2)cc1	0.9	12	37	-9	6	0.6
Clc1ccccc1Cn1nnc2c(NCC3CC3)ncnc21	3.4*	-239	51*	21	8	0.5
CCOC(=O)C(NC(=O)Nc1ccc(F)cc1)(OCC)C(F)(F)F (stereo not given)	0.8	19	50*	-3	4	0.5
CCN(c1cccc(C)c1)S(=O)(=O)c1cccc(C(=O)O)c1	1	-2	-13	10	3	1.1
O=C(O)CN1CCNCC1	1.1	-5	6	0	1	0.9
CN(C)S(=O)(=O)N1CCN(C(=O)N(c2ccccc2)c2ccccc2)CC1	0.7	33	13	-9	-2	0.9
COc1ccccc1N1CCN(C(=O)c2cc(-c3ccco3)on2)CC1	0.2	76*	92*	-12	12	0.1
C/C(=N/NS(C)(=O)=O)c1ccc2ccccc2c1	0.3	73*	27	4	4	0.7
O=C(CSc1nnc(CNC(=O)c2ccccc2F)o1)c1ccccc1	0.6	37	30	-5	-2	0.7
CCOc1ncccc1C(=O)NCC1COc2ccccc2O1 (stereo not given)	0.1	88*	88*	19	15	0.1
CCOC(=O)CSc1nnc(C)n1N	1	-2	3	-7	5	1
Cc1cccc(-n2nnc(C(=O)N3CCc4ccccc4C3)c2N)c1	3.2*	-223	12	-1	34*	0.9
CCn1c(C(O)c2ccc(C)cc2)nc2ccccc21 (stereo not given)	1	-5	44	-6	-1	0.6
CC(C)NC(=O)c1onc(CSc2ccccc2)c1C(=O)O	0.7	33	8	-3	26	0.9
SMILES	CYP2C9 activ	CYP2C9 inhib	CYP2C19 inh	PostGolgi yeast	PostGolgi ctrl	CYP2C19 act
CC(=O)c1cccc(-n2nnnc2SCC(=O)Nc2cccc(NC(=O)c3ccco3)c2)c1	0.4	55*	82*	0	2	0.2
Cc1cc(Cl)c(S(=O)(=O)Nc2ccc3c(c2)OCCO3)cc1OCC(=O)NC1CCCCC1	0.6	36	16	4	6	0.8
Cc1ccc(CS(=O)(=O)Cc2ccc(C(=O)NCc3cccnc3)o2)cc1	0.6	36	76*	-5	-3	0.2
CCOC(=O)C(C)(C)C(=O)C(C)(C)C(O)c1ccccn1 (stereo not given)	1	-1	51*	6	8	0.5
COCCn1c(C)cc(C(=O)COC(=O)c2cc3c(s2)CCC3)c1C	1.1	-7	57*	-6	16	0.4
Cc1ccc(C)c(C(=O)N(Cc2nc(-c3ccc(Cl)cc3)no2)C(C)C)c1	0.1	88*	83*	-1	32*	0.2
CN(C)c1nc(N2CCN(c3ccccc3)CC2)c(C#N)c(=O)o1	1.9	-94	97*	-1	4	0
CCNC(=O)N1C(=O)C2(OCCO2)c2ccccc21	1	2	3	1	-1	1
CCSCCNC(=O)c1cc(-n2cnnc2)ccc1Cl	1.2	-16	-11	4	18	1.1
CCS(=O)(=O)N1CCC(NC(=O)C2CCCCC2)CC1	1.1	-6	-11	14	1	1.1
COc1ccccc1N1CCN(C(c2ccc(C)cc2)c2nnnn2C(C)C)CC1 (stereo not given)	0.3	75*	74*	2	8	0.3
CC(C)CC(=O)N1CCN(S(=O)(=O)c2ccc(F)cc2)CC1	0.8	19	25	-6	39*	0.7
NC(=O)C1CCN(C(=O)CSc2nc3c(c(-c4ccccc4)n2)CCCC3)CC1	0.3	73*	14	-2	10	0.9
Cc1ccc(-c2nc(N/N=C/c3ccccc3[N+](=O)[O-])c3ccccc3n2)cc1	1	1	-10	-4	21	1.1
COc1ccc(-c2nc(-c3cccc(C)c3)nc(N3CCN(C)CC3)c2C#N)cc1	0.8	25	12	-3	23	0.9
COc1cc(C)c2occ(/C(C)=N\O)c2c1	0.9	12	15	4	7	0.9
Cc1n[nH]c(C)c1S(=O)(=O)N1CCCC(C(=O)Nc2nccs2)C1 (stereo not given)	0.3	73*	61*	4	3	0.4
Cc1ccc(CNc2oc(COc3ccccc3Cl)nc2C#N)cc1	0.4	61*	30	-9	15	0.7
Fc1cccc(Oc2nc3ccccc3n3cccc23)c1	1.1	-10	5	0	2	1
CCC1CCCCN1C(=O)COc1cc(=O)n(C)c2ccccc12 (stereo not given)	0.9	8	59*	-4	1	0.4
COc1ccc(OC)c(-n2c(SC)nnc2-c2c[nH]c3ccccc23)c1	0.3	68*	78*	0	-4	0.2
Cc1ccc2c(c1)C(N1CCCC1=O)CC(c1ccco1)N2 (stereo not given)	0.7	29	78*	2	12	0.2
COCCn1nnnc1C(C(C)C)N(Cc1ccccc1)Cc1cc2cc(OC)ccc2[nH]c1=O (stereo not given)	0.2	84*	77*	-3	-2	0.2
COC(=O)C1=C(C)NC(=O)/C1=C\c1ccc2c(c1)OCO2	0.6	41	44	14	3	0.6
CN(CCc1ccccn1)Cc1ccc(Cl)cc1Cl	1	2	68*	4	3	0.3
CC(C)c1ccc(C2NC(=O)NC3=C2CCc2ccccc23)cc1 (stereo not given)	0.8	22	26	-7	15	0.7
